High-throughput results deposited in PubChem by ICCB-Longwood Screening Facility, Harvard Medical School.
This excerpt belongs to a sample that is enriched for hits.
Ba CapD inh: inhibitors of Bacillus anthracis CapD enzyme | AID 492967 | hit rate 0.23% among 140,000 | z-score (test concentration not listed) | purified CapD enzyme, fluorescence intensity read-out; stronger effect = lower value; in the data active = z-score mostly below about -2.9, no sharp cut-off; inactive = mostly above about -1.9
* = called active by the depositor.

SMILES | Ba CapD inh
S=C1NCCN1Cc1ccccc1 | -0.675
Cc1cccc(CN2C(=O)/C(=C\c3ccc(C(=O)NCc4cccnc4)cc3)Sc3ccccc32)c1 | 11.9
CC(=O)Nc1ccc(NC(=O)c2ccccc2C(=O)O)cc1 | -0.145
CCOC(=O)c1ccc(N=Cc2cc(Cl)cc(Cl)c2O)cc1 | 0.43
Cc1ccc(C)n1-c1ccccc1C(=O)O | -1
O=C(/C=C/c1ccco1)C1CC1 | -3.09
N=C1S/C(=C\c2ccc(-c3ccccc3F)o2)C(=O)N1c1nccs1 | -1.15
COc1cc(-c2ccc(/C=C3\SC(=N)N(c4nccs4)C3=O)o2)c(OC)cc1Cl | -0.13
Cc1cc(N2C(=O)NC(=O)/C(=C\C=C\c3ccco3)C2=O)ccc1Br | -0.89
CC(C)CC(=O)Nc1ccccc1C(N)=O | 0.08
CN(N/C(=C/C#N)NC(=O)NC(C)(C)C)c1ncc(C(F)(F)F)cc1Cl | -0.6
COC(=O)c1c(CSC(=N)N)nc2n(Cc3ccccc3)c3ccccc3n12 | 0.1
CC1=NN(c2cc(S(=O)(=O)O)c3cccc(S(=O)(=O)O)c3c2)C(=O)C1 | -5.7*
O=C1NC(=S)NC(=O)C1=C/C=C/c1ccccc1 | 0.025
CC1=CC(C)C2(CO)COC(=C(C)C)C1C2C (centres undefined) | 0.725
COc1ccccc1N(C(C)=O)S(=O)(=O)c1ccc(Cl)cc1 | -4.7*
Cn1c(=O)c2c(nc(NCCO)n2Cc2ccc(F)cc2)n(C)c1=O | -0.635
Cn1c2ccccc2n2c(C(=S)Nc3ccccc3)c(-c3ccccc3)nc12 | 0.75
COC(=O)c1cc(CC#N)c(C)o1 | -0.11
COc1ccc(C(CC(=O)O)CC(=O)O)cc1 | 0.98
COC(=O)Cn1c(=NC(=O)C(C)C)sc2cc(Cl)ccc21 | 0.065
O=C(CN1CCN(S(=O)(=O)c2ccc(Br)cc2)CC1)c1ccc2c(c1)OCO2 | -0.18
COc1cc(Br)c(OC)cc1C | 0.69
COc1cccc(N2C(=O)/C(=C/C=C/c3ccco3)C(=O)NC2=S)c1 | -7.42*
COc1ccccc1C1CC(c2c(-c3ccccc3)c3cc(Cl)ccc3[nH]c2=O)=NN1C(C)=O (centres undefined) | 1.09
SMILES | Ba CapD inh
CSc1ccc(CCNC(=O)c2ccc(CS(=O)c3cccc(C)c3)o2)cc1 (centres undefined) | 0.14
CC1=NN(c2cccc(S(N)(=O)=O)c2)C(=O)C1 | -0.935
Cc1ccc(C)n1-c1cc(Cl)ccc1C(=O)O | -5.49*
COc1ccc(NC(C)=O)cc1C | 6.2
O=C(CCC(=O)N1CCC(N(C2CC2)S(=O)(=O)c2ccc(Cl)cc2)CC1)NCc1ccncc1 | -0.345
COc1ccc(N2C(=O)/C(=C\c3ccc(Br)cc3)C(=O)NC2=S)cc1 | -1.71
O=c1oc2ccc([N+](=O)[O-])cc2cc1-c1nnc(Nc2ccc(Cl)cc2Cl)s1 | 0.08
CCCOc1ccc(Cl)cc1C(=O)O | -0.655
Cc1cccc(C(=O)OCCN2CCCCC2)c1 | -0.215
O=C1NCCC/C1=N/Nc1ccccc1 | -3.88*
CN(CCOC(=O)NNC(=O)c1ccc(-c2ccccc2)cc1)c1ccccc1 | -0.42
C=CCNC(=O)c1ccc2c(=O)n(Cc3ccco3)c(=S)[nH]c2c1 | 0.375
Cc1cc(/C=C2\C(=O)NC(=O)N(c3ccccc3F)C2=O)c(C)n1-c1cc(C(=O)O)cc(C(=O)O)c1 | -2.53
N#C/C(=C\c1cccc(Cl)c1)C(=O)C1CC1 | 0.495
N#CC(C#N)=NNc1ccccc1C(N)=O | -5.96*
CC(c1ccccc1)N1CC(O)=C(c2nc3ccccc3[nH]2)C1=N (centres undefined) | 0.115
Cc1cc(C)c(C=C2C(=O)OC(C)(C)OC2=O)[nH]1 | -4.07
NC1=NC2(O)c3ccccc3C(=O)C2(O)NN1 (centres undefined) | -0.36
COc1ccc(C2=N/C(=C\c3ccc(OC(C)=O)c(OC(C)=O)c3)C(=O)O2)cc1OC | 1.89
CN1C(=O)C(/C(N)=N\NC(=O)c2ccccc2)C2CC1(C)Oc1ccccc12 (centres undefined) | 0.21
CCCc1cc2c(=O)c(-c3ccc4c(c3)OCCO4)c(C(F)(F)F)oc2c(C=[N+](C)C)c1O | -1.51
CCOc1ccc(NC(=O)CSc2nc3ccccc3c(=O)n2NC(=O)Cc2ccccc2)cc1 | 0.13
O=C(NN1S(=O)(=O)c2ccccc2S1(=O)=O)c1cccc(Br)c1 | -3.71*
COC(CNC(=O)c1ccc(/C=C2/Sc3ccccc3N(Cc3cccc(C)c3)C2=O)cc1)OC | 0.07
COc1ccc(N(C(=O)C(C)C)S(=O)(=O)c2cccs2)cc1 | -7.05*
SMILES | Ba CapD inh
Cc1cc(/C=C2\C(=O)NC(=S)N(c3ccccc3F)C2=O)c(C)n1-c1cc(C(=O)O)cc(C(=O)O)c1 | -9.12*
Cc1nc2cc(Cl)ccc2n1CO | -0.08
N=C1S/C(=C/c2ccc(-c3cccc(C(=O)O)c3)o2)C(=O)N1c1nonc1N | -6.1*
CN(C)/C=C1\SC(=O)N(c2ccccc2)C1=O | -6.37*
Cc1cc(C)n(-c2ccc(C(=O)O)cc2)n1 | 0.57
CC1(C)Oc2ccc(/C=C/C(=O)N3CCCCC3)c(O)c2C(N2CCCCC2)C1O (centres undefined) | 9.88
CCC1CCCCN1C(=O)Cc1cn(Cc2cccc(Cl)c2)c2ccccc12 (centres undefined) | -0.98
Cc1c(C(=O)N2CCN(c3ccccc3)CC2)sc2nc[nH]c(=O)c12 | 0.3
O=C(Nc1cccc(C(=O)N2CCCC2)c1)C1=CSCCO1 | -0.805
Nc1nnc(C2CC2)s1 | 0.24
CCc1cc(=O)oc2c(C)c(O)ccc12 | 1.21
Cc1ccc2nc(-c3ccc(S(=O)(=O)N(C)C)cc3)cn2c1 | 112
Cc1c(C(=O)Nc2ccc3c(c2)OCO3)sc2ncnc(N3CCCCC3C)c12 (centres undefined) | -0.86
CCOC(=O)c1c(C)oc2ccc(OCC(=O)c3ccc(Br)cc3)cc12 | -0.13
COc1ccc(-n2ccnc(NCCc3ccccc3)c2=O)cc1 | 1.69
CCCCOC(=O)Oc1cc2oc(=O)sc2cc1Br | -0.205
Cc1ccc(-c2nnc(C3CCN(S(=O)(=O)c4ccc(Cl)s4)CC3)o2)cc1 | -0.075
O=C1NC(=S)N(c2ccccc2)C(=O)/C1=C/C=C/c1ccco1 | -1.01
COc1cccc2cc(-c3csc(NC(=O)CCC(=O)NCc4ccco4)n3)c(=O)oc12 | 2.64
O=C(NN1S(=O)(=O)c2ccccc2S1(=O)=O)c1cccc(F)c1 | -4.07*
O=c1c(=NO)c(=O)c2ccccc12 | -5.38*
Cc1cccc(C2(c3cccc(C)c3)CC2C(=O)Nc2cccc(Cl)c2C)c1 (centres undefined) | -0.335
CCC(Cn1nnn(-c2ccccc2)c1=O)NC(=O)Cc1nn(CC)c(=O)c2ccccc12 (centres undefined) | 0.235
CC(C)NC(=O)c1ccc2c(=O)n(Cc3ccco3)c(=S)[nH]c2c1 | -5.07*
N#COc1ccc(Oc2ccc(OC#N)cc2)cc1 | -4.94*
SMILES | Ba CapD inh
Cc1cc(C)n(-c2ccc(N=NC3=C(O)CCCC3=O)cc2)n1 | -4.44*
Cc1ccc(NC(=O)CSc2nc3n[nH]c(C)c3c(=N)n2-c2ccccc2C)cc1 | 4.56
CC1CC(C)CN(C(=O)COC(=O)/C=C/c2ccco2)C1 (centres undefined) | -1.69
CCn1c(=S)[nH]c2ccc(Br)cc2c1=O | -0.475
CCCCc1c(C)nc(N)[nH]c1=O | 0.435
N#CC1=C(SCC(N)=O)NC(=O)CC1c1ccccc1 (centres undefined) | 0.105
Cc1ccc(-c2c(C(=O)N3CCCCC3)oc(=O)c3ccccc23)cc1 | -0.135
CC1=NN(c2ccc(C)cc2)C(=O)C1C(c1ccccc1)C1C(=O)N(c2ccc(C)cc2)N=C1C (centres undefined) | 5.85
CCOC(=O)C1=C(C)N=c2s/c(=C\c3cc(Br)ccc3O)c(=O)n2C1c1ccc(OC)cc1 (centres undefined) | -0.165
CC(C)(C)c1cc(OC(=O)c2ccc(Cl)cc2Cl)c(C(C)(C)C)cc1OC(=O)c1ccc(Cl)cc1Cl | 0.215
COC(CNC(=O)c1ccc2c(=O)n(Cc3ccco3)c(=S)[nH]c2c1)OC | -0.575
O=C(Oc1ccc2cc(Br)ccc2c1)c1cccnc1Cl | -0.335
